The values below come from PubChem BioAssay (Tox21).

Molecules are shown by their SMILES. Values joined by “and” are separate entries in the source; they are usually repeats but may differ in a detail not shown here. Identical values can stand only once. Results filed as inconclusive are left out. Where a call stands in place of a potency, no number is given. Values without a mark were called inactive. Active and inactive are the calls of the source. Calls follow the shape of the dose curve; as a rule, active = well fitted inhibition curve with a large enough effect in the repeat runs; inconclusive = weak or mixed curves; inactive = no such curve, though single readings can be large or run the other way.
Potency is read from the fitted curve at half-maximal effect.

Chain of Aromatase (Homo sapiens) (P11511 whole entry, looked up): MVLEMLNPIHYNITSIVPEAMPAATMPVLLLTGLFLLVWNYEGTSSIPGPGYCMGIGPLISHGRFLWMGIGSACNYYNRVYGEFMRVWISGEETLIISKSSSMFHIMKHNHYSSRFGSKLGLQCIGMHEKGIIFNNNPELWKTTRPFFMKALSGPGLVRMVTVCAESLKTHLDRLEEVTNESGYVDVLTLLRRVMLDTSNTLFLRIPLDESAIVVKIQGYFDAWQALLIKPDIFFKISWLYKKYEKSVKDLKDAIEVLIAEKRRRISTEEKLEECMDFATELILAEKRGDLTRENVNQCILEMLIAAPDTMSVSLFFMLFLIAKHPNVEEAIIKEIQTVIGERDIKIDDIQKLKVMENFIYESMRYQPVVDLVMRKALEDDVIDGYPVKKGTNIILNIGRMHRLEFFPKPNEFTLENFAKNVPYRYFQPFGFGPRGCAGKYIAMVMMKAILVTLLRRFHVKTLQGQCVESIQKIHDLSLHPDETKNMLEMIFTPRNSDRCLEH

The assay addresses Aromatase (Homo sapiens) (UniProt P11511). In words: qHTS assay to identify aromatase inhibitors (AID 743083). Also: nearly all actives have a fitted effect of over 55% in size. Particulars: MCF-7 aro ERE, testosterone-driven ERE luciferase, 24 h; series mostly up to 70.3 µM.
For `O=C(Cl)OCCOCCOC(=O)Cl`, the Potency result was “inactive”.

For the compound `Nc1cccc2ccccc12`, the Potency entry is “inactive”.

In the case of `c1ccc2c(c1)-c1cccc3cccc-2c13`, the Potency entry is “inactive”. On the same count and under the same terms, under `CCC1(CCC(C)C)C(=O)NC(=O)NC1=O` stands “inactive”; under `O=C1NC(=O)C(=O)C(=O)N1`, “inactive”. Same read-out and setting: under `Clc1ccc(Cl)c(Cl)c1` stands “inactive”; under `[Cl-].[Cl-].[Hg+2]`, 13.3 µM (active) and 1.36 µM (active) and 15.4 µM (active); under `CN1CC[C@]23c4c5ccc(O)c4O[C@H]2[C@@H](O)C=C[C@H]3[C@H]1C5`, “inactive”. On the same count and under the same terms, the same measure for `COc1ccc(C(=O)c2c(C)n(CCN3CCOCC3)c3ccccc23)cc1`: “inactive”. Regarding `O=C1c2ccccc2C(=O)N1SC(Cl)(Cl)Cl`, the Potency was 3.02 µM (active) and 4.86 µM (active). The same measure, in the same setting: under `O=C(O)c1cc(I)cc(I)c1I` stands “inactive”; under `CCCCNC(=O)OCC#CI`, 4.83 µM (active) and 13.7 µM (active); under `CCC1(C2=NCCN2)Cc2ccccc2O1` (centres undefined), “inactive”. On to `O=C(O)C(Cl)(Cl)Br`, for which the Potency result is “inactive”. Consider `C[CH2][Hg][S]c1ccccc1C(=O)O`, for which the Potency was 5.96 µM (active) and 1.09 µM (active). Still for that read-out and setting: the same measure for `CCCCCCCCn1sccc1=O`: 10.9 µM (active) and 32.1 µM (active); for `CC1(C)[C@H](C(=O)O[C@H](C#N)c2cccc(Oc3ccccc3)c2)[C@@H]1C=C(Br)Br`: “inactive”. For `CCCCCCCCCCCCN=C(N)N`, the activity, negative = inhibition was -1.41% [at 3.79 µM]. As to `CCCCCCCCP(=O)(O)O`, the Potency result is “inactive”.

Regarding `CN1C[C@H](C(=O)N[C@]2(C)O[C@@]3(O)[C@@H]4CCCN4C(=O)[C@H](Cc4ccccc4)N3C2=O)C=C2c3cccc4[nH]cc(c34)C[C@H]21`, the Potency entry was “inactive”. On the same count and under the same terms, under `CNC(=O)Oc1cccc(N=CN(C)C)c1` stands “inactive”; under `O=C(O)C(O)C(O)C(=O)O` (centres undefined), “inactive”. Still for that read-out and setting: under `C=CCc1ccc(OC(=O)Cc2ccccc2)c(OC)c1` stands “inactive”; under `Cc1ncc(C[n+]2csc(CCO)c2C)c(N)n1`, “inactive”; under `O=C1CC[C@@]2(O)[C@H]3Cc4ccc(O)c5c4[C@@]2(CCN3CC2CC2)[C@H]1O5`, “inactive”. In the case of `O=C(O)COc1cc(Cl)c(Cl)cc1Cl`, the Potency entry is “inactive”. The same measure, in the same setting: the same measure for `CCCN(CCOc1c(Cl)cc(Cl)cc1Cl)C(=O)n1ccnc1`: 1.57 µM (active) and 969 nM (active).

Regarding `CN(C)C(=O)Nc1cccc(OC(=O)NC(C)(C)C)c1`, the Potency entry is “inactive”.

In the case of `O=[N+]([O-])/C=C/c1ccccc1`, the Potency is 27.8 µM (active).

For `CC(C)CCCCCCCOC(=O)c1ccccc1C(=O)OCCCCCCCC(C)C`, the Potency entry is “inactive”. The same measure, in the same setting: under `O=C(O)CCCOc1ccc(Cl)cc1Cl` stands “inactive”; under `COC1=CC(=O)O[C@@H](/C=C/c2ccc3c(c2)OCO3)C1`, “inactive”; under `CC(C)[C@@H](C(=O)O[C@@H](C#N)c1cccc(Oc2ccccc2)c1)c1ccc(Cl)cc1`, “inactive”. On the same count and under the same terms, the same measure for `C[C@@H]1C[C@@H]([C@H](O)CC2CC(=O)NC(=O)C2)C(=O)[C@@H](C)C1`: 750 nM (active) and 383 nM (active).
